HSP90 inh: HSP90 refolding inhibition in rabbit reticulocyte lysate | luciferase refolding luminescence, 3 h | inhibition, % at 5.6 µM | hit rate 0.91% among 290,000;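 active means inhibition above the screen-wide mean plus 3 SD, computed separately per campaign, cut at about 16% in these data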;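 further: 0% = DMSO wells and 100% = 60 µM geldanamycin wells; inhibitors lower the luminescence because luciferase stays unfolded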
EBV LMP1 NFkB: inhibitors of Epstein-Barr LMP1-induced NF-kappaB reporter; AID 504558; LMP1-induced NF-kappaB luciferase reporter cells, luminescence; inhibition, % at 12.5 µM; hit rate 0.69% among 350,000; in the data active means inhibition above about 41%; inconclusive means no clear call, values can overlap the other calls;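 further: 0% = neutral control wells and 100% = reference inhibitor control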
LGR2 inh: Drosophila LGR2 receptor signaling inhibition | HEK293 LGR2, CRE-luciferase, bursicon-stimulated, 4 h | inhibition, % at 9.99 µM | hit rate 0.35% among 380,000 | AID 720647;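 active means drop in luminescence signal, shown as inhibition above about 50% in the replicate tests, limit read from the data, passing the limit was not always enough; inconclusive means probably only some replicates passing the limit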;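 further: agonist challenge used bursicon conditioned medium at about half maximal strength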
aDG glyco up: alpha-DG glycosylation activation; Pro5-aDG cells, alpha-DG glycosylation AlphaScreen (IIH6); 0% Pro5, 100% B10-LARGE cell signal; activation, % at 10 µM; hit rate 0.22% among 360,000; AID 624168;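 active means activation of at least 8% versus controls, or a plate z-score of at least 8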;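 further: Pro5 are CHO cells carrying HIG-tagged alpha-DG that lacks glycosylation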
TROY signal inh: inhibitors of TROY-dependent NF-kB signaling; Q293 LMP1-TROYcd NF-kB luciferase reporter, 4 h; hit rate 0.98% among 360,000; inhibition, % at 10 µM;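 active means compounds whose plate-normalised and pattern-corrected inhibition of the luciferase reporter signal at the single screening dose is 50% or more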
TWEAK-Fn14 inh: blocks TWEAK-Fn14 interaction in a reporter cell assay; hit rate 2% among 360,000; TWEAK-stimulated Fn14 reporter cells, luciferase luminescence, 8 h; inhibition, % at 10 µM; in the data active means inhibition above about 50%
Numbers without * were called inactive; u = inconclusive; x = not tested or not shown; ! = a repeat was not active. Sampled rows, rich in hits. Any-hit rate of the full collection: about 2.6%.

SMILES	HSP90 inh	EBV LMP1 NFkB	LGR2 inh	aDG glyco up	TROY signal inh	TWEAK-Fn14 inh
COC(=O)Cn1ncc2c(C)n(Cc3ccccc3)c(C)c2c1=O	-1.0	68.5*	-9.1	0.3	-43.2	-10.4
CC[C@@H](C)[C@H](NC(=O)OC(C)(C)C)c1nnc(S(=O)(=O)Cc2cc(C)ccc2C)o1	0.8	4.0	x	-0.1	72.7*	23.5
CSC(=Nc1ccccc1)N=C(SCc1ccccc1)N(C)C	x	-23.8	76.0*	-0.3	44.6	80.5*
COc1ccc(S(=O)(=O)N(C)C[C@@H]2Oc3ccc(NS(C)(=O)=O)cc3CC(=O)N([C@@H](C)CO)C[C@@H]2C)cc1	x	x	-23.9	x	x	x
C[C@H]1CCCCO[C@H](CN(C)C(=O)c2ccncc2)[C@@H](C)CN([C@@H](C)CO)C(=O)c2cc(NC(=O)Cc3ccccc3)ccc2O1	x	x	7.1	x	x	x
C[C@@H]1CN([C@@H](C)CO)C(=O)c2c(c3ccccc3n2C)-c2ccccc2CO[C@H]1CN(C)S(=O)(=O)c1cn(C)cn1	x	x	-5.0	x	x	x
O=C(O)c1ccc(NC2=C/C(=N/S(=O)(=O)c3cccs3)c3ccccc3C2=O)cc1	x	-5.7	u	0.9	59.6*	98.2*
O=C(NCCc1ccccc1)c1ccc(-c2ccccc2C(F)(F)F)o1	-0.4	x	-17.3	x	x	x
CCCc1c(O)c2ccccc2[nH]c1=O	-1.2	-3.8	x	-0.1	x	79.8*
Cc1cc(C(F)(F)F)c(C#N)c(SCC(=O)Nc2nc3cc(Br)ccc3s2)n1	-2.9	-5.1	-31.0	0.0	72.0*	78.8*
O=C(/C=C/c1cccc(C(F)(F)F)c1)Nc1cccc(C(F)(F)F)c1	-1.9	4.6	11.1	0.2	51.1*	61.2*
COc1ccc(-c2nc(CN3CCC(C(=O)N4CCOCC4)CC3)c(C)o2)cc1C	-1.3	65.8*	-7.3	0.1	13.0	-7.1
C[C@H]1CN([C@@H](C)CO)C(=O)CCCn2cc(nn2)CO[C@@H]1CN(C)Cc1cccc(C(F)(F)F)c1	x	x	3.6	x	x	x
CCOc1c(Cl)cc(/C=N/NC(N)=S)cc1OC	3.6	5.1	-29.5	-0.5	12.8	52.0*
Cc1cccc(NCc2nc3ccccc3n2C)c1	2.6	-19.6	-50.4	0.0	-73.1	-0.9
Cc1ccc(S(=O)(=O)N(C)C[C@@H]2Oc3ccc(NC(=O)Cn4cnnn4)cc3CC(=O)N([C@@H](C)CO)C[C@@H]2C)cc1	x	x	-9.6	x	x	x
O=C(Nc1ccccc1Cl)c1cc(S(=O)(=O)N2CCCC(C(=O)O)C2)ccc1F (stereo not drawn)	-2.9	-1.1	22.4	0.4	5.6	88.0*
CC(=NNC(=S)N1CCCC1)c1ccccn1	x	57.2*	-5.9	-0.6	-30.8	-6.9
C[C@H](CO)N1C[C@H](C)[C@H](CN(C)Cc2ccc(C(=O)O)cc2)Oc2ccc(NC(=O)Nc3ccc(F)cc3)cc2C1=O	x	x	9.0	x	x	x
O=C(COc1ccc(Cl)cc1)Nc1nc(-c2ccc(S(=O)(=O)N3CCOCC3)cc2)cs1	-0.1	19.4	x	-0.1	46.6	71.4*
O=C(COc1cccc(Br)c1)Nc1ccc(N2CCOCC2)cc1N1CCOCC1	x	-9.7	-9.8	-0.3	-22.3	-10.2
COc1ccc(C(=O)NC(=S)Nc2ccc3c(c2)Cc2ccccc2-3)cc1	5.0	6.6	x	0.0	52.1*	15.3
Cc1cc(/C=C(\C#N)C(=O)Nc2ccc(F)cc2)c(C)n1-c1ccc(N2CCOCC2)c([N+](=O)[O-])c1	2.2	26.0	1.4	0.1	37.5	53.4*
CN1C(=O)c2cc(NC(=O)C3CC3)ccc2OC[C@@H]2O[C@H](CC(=O)NCCc3ccncc3)CC[C@@H]21	x	x	-9.3	x	x	x
O=Nc1c(O)c2ccccc2c2ccccc12	x	2.7	81.5*	2.5	41.8	97.8*
SMILES	HSP90 inh	EBV LMP1 NFkB	LGR2 inh	aDG glyco up	TROY signal inh	TWEAK-Fn14 inh
CCN1C(=O)/C(=C/c2nc3ccccc3c(=O)n2-c2ccc(C)cc2)c2ccccc21	-2.2	14.1	35.6	-0.3	12.8	67.5*
CCC(C)N1C(=O)S/C(=C/c2ccc(N3CCOCC3)cc2C)C1=O (stereo not drawn)	3.7	-18.9	-68.7	-0.2	32.5	51.2*
CN(c1cccnc1)c1ncnc2[nH]ncc12	-3.9	3.7	-5.3	0.0	-8.9	-10.5
NC(=O)[C@H]1CC2(CC(c3cccc(NC(=O)COc4ccc(Cl)cc4)c3)=NO2)CN1C(=O)Cc1ccc([N+](=O)[O-])cc1 (stereo partly drawn)	x	26.0	24.5	0.1	28.9	65.4*
COc1ccccc1/C=N/NC(=O)CSc1cc(C)nc2ccccc12	-0.7	-7.4	8.9	0.1	22.6	22.2
COc1ccc(-c2cc3c(=O)n(CC(=O)NCc4ccc(Cl)cc4)ncn3n2)cc1	2.8	-48.0	16.3	0.0	-33.1	-48.2
CC[C@H]1CN2CCc3cc(OC)c(OC)cc3C2C[C@@H]1C[C@H]1NCCc2cc(OC)c(OC)cc21 (stereo partly drawn)	x	88.0*	102.6*	3.0	85.8*	95.4*
CCCOc1ccc(C(=O)c2ccccc2C(=O)OC2CCOC2=O)cc1OCCC (stereo not drawn)	x	-2.9	2.9	0.1	-8.1	-17.2
CC(C)NC(=O)NCC[C@H]1CC[C@H](NC(=O)Nc2ccccc2)[C@H](CO)O1	x	x	1.9	x	x	x
Cc1ccc(S(=O)(=O)Nc2cccc3c2O[C@H](CN(C)Cc2ccc(-c4ccccc4)cc2)[C@@H](C)CN([C@@H](C)CO)C3=O)cc1	x	x	5.0	x	x	x
COc1ccc(S(=O)(=O)N(C)C[C@H]2Oc3c(NS(=O)(=O)c4cccs4)cccc3C(=O)N([C@@H](C)CO)C[C@H]2C)cc1	x	x	30.0	x	x	x
COc1ccc(-c2csc3ncn(Cc4ccccc4)c(=O)c23)cc1	-1.2	2.4	-21.7	0.0	-6.6	90.8*
O=C(CCN1CCCCC1)N[C@H]1CC[C@H](CCn2cc(-c3cccc(F)c3)nn2)O[C@H]1CO	x	x	-4.8	x	x	x
O=C1/C(=C\c2ccccc2)CN(C(=O)CCN2CCCCC2)C/C1=C/c1ccccc1	x	-32.0	104.0*	-0.3	68.6*	105.9*
COc1cc(/C=C2\SC(=O)N(Cc3ccc(Cl)cc3)C2=O)cc([N+](=O)[O-])c1O	-0.2	0.4	4.2	0.8	55.0*	55.7*
Oc1ccc(CNc2ccccc2)c2cccnc12	-4.5	-15.5	x	-0.1	7.9	20.9
CC(=NNc1nc2ccccc2o1)c1cc2ccccc2cn1	x	57.4*	-71.9	-0.5	-18.8	33.7
NC(=S)N/N=C/c1ccccc1OCCSc1ccc(Cl)cc1	4.4	-21.2	30.2	2.6	20.1	60.6*
CCOc1cccc2sc(N(CCCN(C)C)C(=O)c3ccc(C(=O)c4ccccc4)cc3)nc12	5.0	-11.4	1.6	4.4	-22.1	92.2*
COc1cc2c(cc1OC)C(=O)CCC2	x	1.6	-11.9	-0.2	9.5	12.2
FC(F)(F)c1cnc(NNC(=S)Nc2ccccc2Cl)c(Cl)c1	4.8	-1.5	36.0	0.4	59.4*	50.8*
COc1ccc(S(=O)(=O)N/N=C\c2ccc([N+](=O)[O-])o2)c(OC)c1	-0.1	-1.0	0.5	0.1	-6.3	-15.1
COc1ccc(/C(C)=N/Nc2ccc(C(=O)O)cc2)cc1OC	26.1*	-3.5	-54.8	-0.2	20.4	18.9
C[C@@H]1CCCCO[C@@H](CN(C)C(=O)Nc2ccc3c(c2)OCO3)[C@@H](C)CN([C@@H](C)CO)C(=O)c2cc(NC(=O)CCC(F)(F)F)ccc2O1	x	x	8.4	x	x	x

High-throughput results as filed in PubChem BioAssay.
